Here are results for 40 compounds from PubChem BioAssay.

One assay in a line: TOR pathway CIT2 reporter hit retest – S. cerevisiae, GFP fusion, cherry picks, mother/daughter gates, confirmation (AID 2274). The settings on record: S. cerevisiae CIT2-GFP strain, flow cytometry, 3 h; measured here: daughter cell gate; at 10 µM; stronger effect = higher value. (In general: In flow cytometry, cells or beads pass a laser one at a time.)
`CCOC(=O)/C=C1\SCC(=O)N1Cc1nnc(-c2ccccc2Br)o1` yielded a GFP response, % of DMSO of 101%.
`O=C(Nc1c2c(nn1-c1ccccc1)CS(=O)C2)c1ccco1` (configuration not stated) displayed a GFP response, % of DMSO of 99.3%.
On the same count and under the same terms, in the case of `CCn1c(=O)c(C(=O)NCCc2ccccc2)c(O)c2ccccc21` it was 99.3%.
In turn, `CN1CCN(C(c2ccc(C(F)(F)F)cc2)c2ccc3cccnc3c2O)CC1` (configuration not stated) showed a GFP response, % of DMSO of 95.6%.
The same measure, in the same setting: in the case of `COc1ccc(C2N(c3ccc(Cl)cc3)N=C(C(C)=O)N(C)N2C(C)=O)cc1` (configuration not stated) it was 106%; in that of `COC(=O)CCS(=O)(=O)c1nc(-c2ccccc2)cc(C(F)(F)F)n1`, 110%.
Same read-out and setting: in the case of `CCc1ccc(OCC(=O)NNC(=S)NC(=O)C2CC2)c(Br)c1` it was 110%; in that of `Cc1cccc(Cn2cc(/C=C/[N+](=O)[O-])c3ccccc32)c1`, 95.6%; in that of `CCc1ccc2c(c1)C1(NN=C(c3cccc4ccccc34)S1)C(=O)N2` (configuration not stated), 99.3%.
Compound `N#C/C(=C\c1c(N2CCCCCC2)nc2ccccn2c1=O)C(=O)NCc1ccco1` returned a GFP response, % of DMSO of 99.1%.
The same measure, in the same setting: the value for `CCOC(=O)C(=CNNc1ccccc1)C(=O)OCC` was 101%; that for `O=C(O)Cn1cc(/C=C/[N+](=O)[O-])c2ccccc21` was 99.1%.
As to `N#C/C(C(=O)Nc1ccc(Cl)cc1)=C(/S)Nc1ccccc1`, the GFP response, % of DMSO worked out at 105%.
The compound `CCCc1[nH]nc2c1C(c1ccc(OC)c(Cn3nnc4ccccc43)c1)C(C#N)=C(N)O2` (configuration not stated) displayed a GFP response, % of DMSO of 99.1%.
On the same count and under the same terms, the value for `COc1ccc(-c2csc(Nc3ncccc3C)n2)cc1` was 105%; that for `Cc1ccccc1C(=O)NNC(=S)NC(=O)c1ccc(Cl)cc1Cl` was 109%.
Still for that read-out and setting: the value for `O=C(NC(c1ccccc1)C(Cl)Cl)c1ccccc1` (configuration not stated) was 108%.
The same measure, in the same setting: in the case of `Cc1ccc2nc(Cl)c3nnnn3c2c1` it was 84.8%; in that of `CN1C(=O)c2cccc3c(Cl)ccc(c23)C1=O`, 95.6%; in that of `Cc1nc2c(-c3ccc(F)cc3)cnn2c(N)c1-c1ccccc1`, 101%.
Compound `COc1ccc(C2CC(c3c(-c4ccccc4)c4cc(Cl)ccc4[nH]c3=O)=NN2S(C)(=O)=O)cc1` (configuration not stated) registered a GFP response, % of DMSO of 101%.
As for `O=C(N/N=C\c1ccc(F)cc1)c1cc(OCC(F)(F)F)ccc1OCC(F)(F)F`, the GFP response, % of DMSO amounted to 106%.

Staying with this assay, now noted: S. cerevisiae CIT2-GFP strain, flow cytometry, 3 h; measured here: mother cell gate; at 10 µM; stronger effect = higher value.
In turn, `Cc1ccc(/C=C/C(=O)c2ccc([N+](=O)[O-])o2)cc1` came in with a GFP response, % of DMSO of 89.3%.
`CCCN1CCc2c(sc(NC(=S)NC(=O)c3ccccc3)c2C#N)C1` showed a GFP response, % of DMSO of 108%.
Same read-out and setting: in the case of `O=C(CN1CCN(Cc2ccccc2Cl)C1=O)NC1CCCCCCC1` it was 104%; in that of `O=c1oc(/C=C/c2ccc([N+](=O)[O-])s2)nc2ccccc12`, 181%; in that of `COc1ccccc1Oc1ccc(S(=O)(=O)N2CCCC2)cc1`, 92.3%.
Still for that read-out and setting: the value for `COc1ccc(C(=O)Nc2c(N)nc[nH]c2=O)cc1` was 102%; that for `Cc1[nH]n(-c2ncc(-c3ccccc3)s2)c(=O)c1C(c1ccc(Cl)cc1)C(C#N)C#N` (configuration not stated) was 89.3%.
Still for that read-out and setting: in the case of `COc1ccc(-c2cc3cc(C(=O)O)ccn3c2C(=O)c2ccccc2)cc1` it was 99.7%; in that of `CCOC(=O)c1ccc(NC(=O)CCc2nc(-c3ccc(Cl)cc3)no2)cc1`, 104%; in that of `CS(=O)(=O)N1N=C(c2ccco2)CC1c1ccc(Br)cc1` (configuration not stated), 101%.
`O=C(O)c1ccc2c3c(ncnc13)-c1ccccc1C2=O` registered a GFP response, % of DMSO of 117%.
On the same count and under the same terms, in the case of `CCN(CC)C(=O)c1ccc2c3c(cccc13)C(=O)N(CCc1ccc(OC)c(OC)c1)C2=O` it was 94.5%.
Same read-out and setting: the value for `Oc1cccc(/C=N/c2c(-c3ccco3)nc3ccccn23)c1` was 94.5%; that for `O=C(Nc1nccs1)C(c1ccccc1)N1CCCCC1` (configuration not stated) was 94.4%.
In the case of `CCN1/C(=C/c2ccc3cc(C)ccc3[n+]2CC)Sc2ccc3sccc3c21`, the GFP response, % of DMSO came to 133%.
On the same count and under the same terms, the value for `COCCCN(C(=O)c1ccco1)c1nc(-c2cc(OC)ccc2OC)cs1` was 99.3%; that for `O=C1[C@@H]2C3C=CC(O3)[C@@H]2C(=O)N1c1ccccc1` was 100%.
Take `CCOC(=O)C1CCCN(c2nc3c(C)cccn3c(=O)c2/C=C(\C#N)C(=O)NCc2ccco2)C1` (configuration not stated): the GFP response, % of DMSO came out at 100%.
Still for that read-out and setting: in the case of `CCOC(=O)/C=C1\SCC(=O)N1Cc1nnc(-c2ccccc2Br)o1` it was 99.7%; in that of `O=C(Nc1c2c(nn1-c1ccccc1)CS(=O)C2)c1ccco1` (configuration not stated), 96%.
On the same count and under the same terms, in the case of `CCn1c(=O)c(C(=O)NCCc2ccccc2)c(O)c2ccccc21` it was 98.2%.
Still for that read-out and setting: in the case of `CN1CCN(C(c2ccc(C(F)(F)F)cc2)c2ccc3cccnc3c2O)CC1` (configuration not stated) it was 94.4%; in that of `COc1ccc(C2N(c3ccc(Cl)cc3)N=C(C(C)=O)N(C)N2C(C)=O)cc1` (configuration not stated), 106%; in that of `COC(=O)CCS(=O)(=O)c1nc(-c2ccccc2)cc(C(F)(F)F)n1`, 93.7%.
`CCc1ccc(OCC(=O)NNC(=S)NC(=O)C2CC2)c(Br)c1` registered a GFP response, % of DMSO of 105%.
With `Cc1cccc(Cn2cc(/C=C/[N+](=O)[O-])c3ccccc32)c1`, the GFP response, % of DMSO amounted to 93.2%.
Still for that read-out and setting: in the case of `CCc1ccc2c(c1)C1(NN=C(c3cccc4ccccc34)S1)C(=O)N2` (configuration not stated) it was 88.2%.
`N#C/C(=C\c1c(N2CCCCCC2)nc2ccccn2c1=O)C(=O)NCc1ccco1` yielded a GFP response, % of DMSO of 96.1%.
In the case of `CCOC(=O)C(=CNNc1ccccc1)C(=O)OCC`, the GFP response, % of DMSO came to 103%.
Consider `O=C(O)Cn1cc(/C=C/[N+](=O)[O-])c2ccccc21`, for which the GFP response, % of DMSO amounted to 99.7%.
As for `N#C/C(C(=O)Nc1ccc(Cl)cc1)=C(/S)Nc1ccccc1`, the GFP response, % of DMSO came out at 105%.
The same measure, in the same setting: in the case of `CCCc1[nH]nc2c1C(c1ccc(OC)c(Cn3nnc4ccccc43)c1)C(C#N)=C(N)O2` (configuration not stated) it was 99.7%; in that of `COc1ccc(-c2csc(Nc3ncccc3C)n2)cc1`, 99.7%; in that of `Cc1ccccc1C(=O)NNC(=S)NC(=O)c1ccc(Cl)cc1Cl`, 94.5%.
The same measure, in the same setting: the value for `O=C(NC(c1ccccc1)C(Cl)Cl)c1ccccc1` (configuration not stated) was 106%; that for `Cc1ccc2nc(Cl)c3nnnn3c2c1` was 72.3%.
Still for that read-out and setting: in the case of `CN1C(=O)c2cccc3c(Cl)ccc(c23)C1=O` it was 98.1%.
In the case of `Cc1nc2c(-c3ccc(F)cc3)cnn2c(N)c1-c1ccccc1`, the GFP response, % of DMSO amounted to 104%.
`COc1ccc(C2CC(c3c(-c4ccccc4)c4cc(Cl)ccc4[nH]c3=O)=NN2S(C)(=O)=O)cc1` (configuration not stated) came in with a GFP response, % of DMSO of 99.7%.
As for `O=C(N/N=C\c1ccc(F)cc1)c1cc(OCC(F)(F)F)ccc1OCC(F)(F)F`, the GFP response, % of DMSO worked out at 103%.
